According to PubChem BioAssay (NCI):
The panel holds about 83,000 compounds, 20% with a hit somewhere; the sample as a whole holds those more often.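 Compound tested at a single concentration for 48 hours in 96-well plates; a percent growth value below 10 was scored as active.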 Unmarked numbers belong to inactive results.

System: OVCAR-3 ovarian
Assay: NCI-60 one-dose screen, 48 h (100 = growth as untreated, 0 = no growth, -100 = all killed)
Conditions: 10 µM

With `CCCCOC(OCCCC)c1ccccc1` as the compound, how does the growth read?
Its growth is 105%.

For `O=C(O)c1cccc([N+](=O)[O-])c1O`, which growth is on record?
The growth was 116%.

`O=C1c2ccccc2C(=O)N1OCc1ccccc1` was tested. Which growth did it give?
Its growth is 105%.

Which growth does the source give for `C[C@@H](c1ccccc1)[C@@H](C(=O)O)c1ccccc1` here?
The growth was 104%.

With `CC1=CC(C)(C)NC(=S)N1c1ccc(S(=O)(=O)O)c2cccc(S(=O)(=O)O)c12` as the compound, how does the growth read?
Its growth is 99.9%.

With `CC(=O)OC(OC(C)=O)C1CCCO1` (centres undefined) as the compound, how does the growth read?
The growth was 114%.

Which growth does the source give for `c1ccc2c(N3CCCCC3)ncnc2c1` here?
The growth was 97.3%.

`S=c1nn[nH]c2ccccc12` was tested. Which growth did it give?
Its growth is 111%.

For `O=[N+]([O-])c1ccc(Sc2ccncn2)c([N+](=O)[O-])c1`, which growth is on record?
Its growth is 63.7%.

For `O=c1[nH]c(O)c(/C=C2/C=Nc3ccccc32)[nH]1`, which growth is on record?
Its growth is 100%.

`CC1OC(Oc2c(-c3ccc(O)c(O)c3)oc3cc(O)cc(O)c3c2=O)C(O)C(O)C1O` (centres undefined) was tested. Which growth did it give?
Its growth is 103%.

For `Cc1ccc(O)c(C(=O)c2ccccc2)c1`, which growth is on record?
Its growth is 104%.

How did the growth turn out when `OCC1OC(OC2C(O)C(CO)OC2(CO)OC2OC(CO)C(O)C(O)C2O)C(O)C(O)C1O` (centres undefined) was run?
The growth was 121%.

Which growth does the source give for `C[N+](C)(C)C(=O)c1ccccc1` here?
The growth was 113%.

How did the growth turn out when `O=[N+]([O-])c1ccc(Cl)c(S(=O)(=O)O)c1` was run?
Its growth is 106%.

For `Cc1cc2ccccc2c(O)c1C#N`, which growth is on record?
Its growth is 108%.

With `COc1ncnc2c1cnn2C` as the compound, how does the growth read?
The growth was 109%.

For `NC(C(=O)O)c1ccc([N+](=O)[O-])cc1` (centres undefined), which growth is on record?
The growth was 107%.

`CC(O)COc1ccc(-c2ccccc2)cc1` (centres undefined) was tested. Which growth did it give?
Its growth is 108%.
